In all, about 420,000 compounds went through this assay and about 64,000 (15%) were called active. About 27% were inconclusive and are not listed. Only a sample is shown. Unmarked numbers belong to inactive results. Calls come from the whole dose curve; as a rule, active = well fitted inhibition curve with a large enough effect; inconclusive = small, poorly fitted or top-dose-only effect; inactive = flat fitted curve, though single readings scatter.
Test: qHTS for Inhibitors of human tyrosyl-DNA phosphodiesterase 1 (TDP1): qHTS in cells in absence of CPT; note: nearly all actives have a fitted effect of over 55% in size
Conditions: DT40 Tdp1-/- hTDP1 cells, no CPT, ATP luminescence, 48 h; activity change, negative = growth inhibition: at 46.2 µM (top of the series)
Outline: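 Compound effects on proliferation are scored in DT40 Tdp1-/-;hTDP1 cells in the absence of CPT. ATP levels (CellTiter-Glo luminescence) are recorded after a ≥48 hr, 37 °C incubation.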
% is set by controls: 0 for no effect and ±100 for the full control effect; potency is the fitted concentration of half-maximal effect.

| SMILES | activity change, negative = growth inhibition [%] | Potency |
| --- | --- | --- |
| CCc1nc2ccc(C(=O)N(C)Cc3ccco3)cn2c1N(C)C(=O)Cc1ccccc1 | -17 |  |
| CCC(CC)c1nnc(NC(=O)/C=C/c2ccco2)s1 | -3.52 |  |
| COc1ccccc1C(=O)N/C(=C/c1ccco1)C(=O)Nc1ccc(C(=O)O)cc1 | -16.4 |  |
| Oc1ccc(N=Nc2nccs2)c(O)c1 |  | 20.6 µM (active) |
| COCCn1c(=O)c(-c2ccccc2)nc2cnc(N3CCOCC3)nc21 | -7.21 |  |
| O=S(=O)(N1CCCCC1)N1CCNCC1 | 6.69 |  |
| COc1ccc2nc(SCC(=O)Nc3c(C)cc(C)cc3C)[nH]c2c1 | -13.8 |  |
| CC1=CC(=C(C#N)c2nc3ccccc3s2)C=C(C)N1c1ccc(F)cc1F |  | 18.4 µM (active) |
| CCOC(=O)N1CCN(c2c(NCCN3CCN(c4ccccc4F)CC3)c(=O)c2=O)CC1 | -8.93 |  |
| O=C(O)CN(Cc1ccco1)S(=O)(=O)c1ccccc1 | -1.89 |  |
| O=C(N/N=C/c1cccnc1)c1ccc(NC(=O)c2ccc(F)cc2)cc1 | -26.4 |  |
| NC(=O)C1(N2CCCCC2)CCN(C(=S)Nc2ccc(Cl)cc2)CC1 | -6.42 |  |
| CCCc1nc(N2CCN(C)CC2)c2sc(=S)n(-c3ccccc3)c2n1 |  | 16.4 µM (active) |
| COc1ccccc1OCCOc1ccc(/C=N/n2cnnc2)cc1 | -6.26 |  |
| COC(=O)c1c(NC(=O)c2cc(=O)c3c(C)cc(C)cc3o2)sc2c1CCCC2 | 2.53 |  |
| Cc1ccc2c(c1)N(CC(=O)N1CCOCC1)C(=O)CO2 | 5.74 |  |
| Cc1ccc(C(=O)N/C(=C\c2ccco2)C(=O)NC2CCS(=O)(=O)C2)cc1 (stereo not drawn) | 6.49 |  |
| CCC1=Nc2cc(C(=O)NCCCN3CCOCC3)ccc2Sc2ccc(Br)cc21 |  | 3.66 µM (active) |
| CCOC(=O)CSc1nc2c(c(=O)n(C)c(=O)n2C)n1Cc1ccccc1F | -23.5 |  |
| CCC1=NN2C(=N)/C(=C/c3cc(C)n(-c4ccccc4)c3C)C(=O)N=C2S1 | 9.47 |  |
| Cc1cc(C)c(S(=O)(=O)N2CCC(C(=O)OCc3c(C)noc3C)CC2)c(C)c1 | 2.1 |  |
| CCOC(=O)c1sc(NC(=O)/C=C/c2ccc(C(C)C)cc2)c(C(=O)OCC)c1C | -21.3 |  |
| Cc1ccc(S(=O)(=O)C(C#N)c2nc3ccccc3nc2N2CCCC2)cc1C (stereo not drawn) | -22.9 |  |

| SMILES | activity change, negative = growth inhibition [%] | Potency |
| --- | --- | --- |
| CC1CC(C)CN(c2oc(-c3ccc(OCc4ccc(Cl)cc4)cc3)nc2C#N)C1 (stereo not drawn) | -8.16 |  |
| Cc1ccc(NC(=O)CSc2nnc(CNC(=O)c3ccccc3F)o2)cc1 | -1.98 |  |
| Cn1c(=O)cc(SCC(=O)N2CCN(C(=O)c3ccco3)CC2)c2ccccc21 | -1.28 |  |
| O=c1[nH]c(NCCO)nnc1Cc1ccc(Cl)cc1 | -10.1 |  |
| Cc1ccc2nc(/C(C#N)=C/c3ccc(-c4ccc(C(=O)OC(C)C)cc4)o3)[nH]c2c1 |  | 5.17 µM (active) |
| Fc1ccc(-c2ccc(-c3nn4c(-c5ccco5)nnc4s3)o2)cc1 | -28.6 |  |
| COc1ccc(CC(NC(C)=O)C(=O)N2CCN(C(=O)Nc3cccc(Cl)c3)CC2)cc1OC (stereo not drawn) | -22.7 |  |
| Cc1ccnc(SCC(=O)Nc2cccc(S(=O)(=O)N3CCOCC3)c2)n1 | -27.1 |  |
| COc1cccc(N2C(=O)CN(Cc3ccccc3)C2=S)c1 | 17.9 |  |
| Cc1ccc(-c2noc(CC(c3ccccc3)c3ccccc3)n2)cc1 | -11.5 |  |
| CCOC(=O)N1CCN(CC(=O)Nc2ccc(F)cc2)CC1 | 1.47 |  |
| COC(=O)C1=C(C)N(c2ccc(C)cc2)/C(=C/c2ccc(O)cc2)C1=O |  | 20.6 µM (active) |
| CS(=O)(=O)N1CCC2(CCN(c3ccncc3)CC2)CC1 | -21.5 |  |
| CCc1cc(-c2nnn(CCC3COCCO3)c2CC)ccc1-c1cn(Cc2ccc3ccccc3c2)nn1 (stereo not drawn) |  | 5.8 µM (active) |
| COc1cc(NC(=O)c2cccnc2SC)cc(OC)c1 | -9.43 |  |
| CCCc1cc(=O)[nH]c(SCC(=O)c2c(N)n(CC(C)C)c(=O)n(C)c2=O)n1 | -20.6 |  |
| CCN1CC(CN(C)Cc2nc(-c3ccc(Cl)cc3)no2)CC1=O (stereo not drawn) |  | 16.4 µM (active) |
| CCOc1ccccc1N(CC(=O)Nc1ccccc1C(=O)OC)S(C)(=O)=O | 0.517 |  |
| C#CCOc1ccc(/C=C2/C(=O)NN(c3ccccc3)C2=O)cc1OC | -5.13 |  |
| CCC1NC(=O)c2cccnc2-n2c1nc1ccc(C)cc1c2=O (stereo not drawn) | 3.31 |  |
| C=CCOc1ccc(Cl)cc1CNCCCN1CCOCC1 | -26.3 |  |
| Cc1cc(C)c2c3c(sc2n1)C(c1ccccc1)C(C#N)=C(N)O3 (stereo not drawn) | -23 |  |
| COc1cc(C(=O)NC2CCN(Cc3ccccc3)CC2)cc(Cl)c1OC(C)C |  | 20.6 µM (active) |

| SMILES | activity change, negative = growth inhibition [%] | Potency |
| --- | --- | --- |
| CCCCCCCCCCOC(=O)Cn1c(COc2cccc(OC)c2)[n+](C)c2ccccc21 |  | 2.31 µM (active) |
| CC(C)(C)NC(=O)CSC(=Nc1ccccc1F)NC#N |  | 16.4 µM (active) |
| CCN1C(=O)CS/C1=N\c1nccs1 | -2.04 |  |
| CCOC(=O)N1CCN(S(=O)(=O)N2CCCC(C(=O)NCCCN3CCC(C)CC3)C2)CC1 (stereo not drawn) | 21.8 |  |
| O=C(Cn1cc(C(F)(F)F)ccc1=O)Nc1ccc2c(c1)OCCO2 | -7.57 |  |
| Cc1ccc(NC(=O)Cn2c(C)csc2=O)cc1 | -14.9 |  |
| Cc1ccc2nc(Nc3ccccc3)cc(C)c2c1 |  | 10.3 µM (active) |
| COc1ccc(OCCC(=O)c2ccc(OC)cc2)cc1 |  | 2.59 µM (active) |
| COc1ccc(F)cc1S(=O)(=O)NCC(c1ccc2c(c1)OCO2)N1CCN(C)CC1 (stereo not drawn) | -17.7 |  |
| COc1ccc(CC(NC(C)=O)C(=O)NC2CCN(C(=O)c3ccc(OC)c(OC)c3)CC2)cc1OC (stereo not drawn) | -4.86 |  |
| CCOC(=O)[C@@H]1[C@H]2COc3cc(OC)ccc3[C@@H]2N2C(=O)N(c3cccc(C)c3)C(=O)[C@@]12C | -25.7 |  |
| Nc1nc(Sc2ncccc2[N+](=O)[O-])n[nH]1 | -8.98 |  |
| CNC(=O)c1sc(Nc2ccc(OCc3ccccc3)cc2)nc1C |  | 13 µM (active) |
| Cc1ccc(NC(=O)CN(C)C(=O)Cn2nnc(-c3ccccc3)n2)cc1 | -1.72 |  |
| Cc1cc(C)cc(OCc2nnc(SCC(=O)OC3CCCCC3)o2)c1 | -0.322 |  |
| CCC(=O)N(Cc1cc2cc(OC)ccc2[nH]c1=O)c1ccccc1C | -18.3 |  |
| Cc1ccc(OCC(=O)NCCCNC(=O)c2cccnc2)cc1C | -16.4 |  |
| Cc1ccc(Cl)cc1N(C)C(=O)C1CCCN(c2ncnc3onc(-c4ccc(F)cc4)c23)C1 (stereo not drawn) |  | 4.11 µM (active) |
| O=C(Nc1ccc(-c2nc3cc(NC(=O)c4ccccc4Cl)ccc3o2)cc1)c1ccccc1Cl |  | 2.91 µM (active) |
| Cc1ccc(-n2c(C)cc(/C=N/Nc3ccc([N+](=O)[O-])cn3)c2C)c(C)c1 |  | 23.1 µM (active) |
| CS(=O)(=O)N1CCN(c2cccc(Cl)n2)CC1 | -12.8 |  |
| C=CCN1C(=NC(=O)COc2ccccc2)SC2CS(=O)(=O)CC21 (stereo not drawn) | -0.72 |  |

Reference: PubChem BioAssay AID686978 (National Center for Advancing Translational Sciences (NCATS), 2013)
